Measured values from the supplement of paper PMC13380429.

System: Vero E6 infected with SARS-CoV-2
Assay: inhibition of SARS-CoV-2 cytopathic effect; higher = more antiviral protection, active = above 15
Conditions: 48 h

Measured: inhibition of SARS-CoV-2 cytopathic effect

CC(=O)Nc1ccc(OC(C)=O)cc1 [diacetamate]
inactive: 1 nM -0.51% | 8.33 nM 0.65% | 100 nM 3.04% | 833.33 nM 0.82% | 10000 nM 2.03%

Cc1ccc2c(Cl)cc(Cl)c(O)c2n1 [chlorquinaldol]
inactive: 1 nM -1.39% | 8.33 nM -0.32% | 100 nM -1.09% | 833.33 nM -1.86% | 10000 nM 0.43%

O=C(O)Cc1cccc(OCCCN(Cc2cccc(C(F)(F)F)c2Cl)CC(c2ccccc2)c2ccccc2)c1
inactive: 1 nM 0.26% | 8.33 nM 0.75% | 100 nM 2.25% | 833.33 nM 0.38% | 10000 nM 8.79%

Cn1cnc2c1c(=O)[nH]c(=O)n2C [theobromine]
inactive: 1 nM -1.8% | 8.33 nM 1.86% | 100 nM 1.32% | 833.33 nM 1.3% | 10000 nM -1.36%

O=P1(NCCCl)OCCCN1CCCl (stereo not given) [ifosfamide]
inactive: 1 nM 0.24% | 8.33 nM -2.31% | 100 nM 0.48% | 833.33 nM 0.22% | 10000 nM -0.05%

CC#CCOC(=O)c1c(C)nc2sc3c(c2c1N)CCC(O)C3 (stereo not given)
inactive: 1 nM 1.8% | 8.33 nM 0.47% | 100 nM 3.12% | 833.33 nM -0.32% | 10000 nM 0.73%

CCS(=O)(=O)N1CC(CC#N)(n2cc(-c3ncnc4[nH]ccc34)cn2)C1 [baricitinib]
inactive: 1 nM 3.34% | 8.33 nM -0.51% | 100 nM -1.28% | 833.33 nM 0.06% | 10000 nM -2.55%

CC(=O)N1CCC(C(=O)N(CCCN2CCC(Cc3ccc(C(N)=O)cc3)CC2)c2ccc(C)c(Cl)c2)CC1
inactive: 1 nM 0.74% | 8.33 nM -0.02% | 100 nM -0.6% | 833.33 nM 0.17% | 10000 nM 2.52%

O=[N+]([O-])c1ccc2c(c1)S(=O)(=O)C=C2 [stattic]
inactive: 1 nM -2.62% | 8.33 nM -2.1% | 100 nM -5.02% | 833.33 nM 5.41% | 10000 nM -2.07%

C[C@H](N[C@@H](CCc1ccccc1)C(=O)O)C(=O)N1Cc2ccccc2C[C@H]1C(=O)O [quinaprilat]
inactive: 1 nM -0.56% | 8.33 nM -0.93% | 100 nM -1.42% | 833.33 nM -0.25% | 10000 nM 0.11%

Cc1cc(SCc2sc(-c3ccc(C(F)(F)F)cc3)nc2C)ccc1OCC(=O)O
inactive: 1 nM -0.18% | 8.33 nM 1.2% | 100 nM 0.1% | 833.33 nM 1.79% | 10000 nM -2.99%

CN(C)CCCN1c2ccccc2Sc2ccc(C(F)(F)F)cc21 [triflupromazine]
inactive: 1 nM 1.3% | 8.33 nM -0.49% | 100 nM -1.51% | 833.33 nM 1.78% | 10000 nM 0.59%

O=C(O)[C@H](CC(=O)N1C[C@H]2CCCC[C@H]2C1)Cc1ccccc1 [mitiglinide]
inactive: 1 nM -0.3% | 8.33 nM -1.42% | 100 nM -1.04% | 833.33 nM -1.17% | 10000 nM 1.67%

O=C1[C@H](Cc2ccc(O)cc2)N2C(=O)CCN(C(=O)NCc3ccccc3)[C@H]2CN1Cc1cccc2ccccc12
inactive: 1 nM -0.18% | 8.33 nM 0.82% | 100 nM 2.23% | 833.33 nM 1.89% | 10000 nM -3.36%

CC[C@H](C)[C@@H]1NC(=O)[C@H](Cc2ccc(O)cc2)NC(=O)[C@@H](N)CSSC[C@@H](C(=O)N2CCC[C@H]2C(=O)N[C@@H](CC(C)C)C(=O)NCC(N)=O)NC(=O)[C@H](CC(N)=O)NC(=O)[C@H](CCC(N)=O)NC1=O [oxytocin]
inactive: 1 nM 5.14% | 8.33 nM 3.79% | 100 nM 3.52% | 833.33 nM 0.66% | 10000 nM -0.57%

CCC[C@H](NC(=O)[C@@H]1[C@H]2CCC[C@H]2CN1C(=O)[C@@H](NC(=O)[C@@H](NC(=O)c1cnccn1)C1CCCCC1)C(C)(C)C)C(=O)C(=O)NC1CC1 [telaprevir]
inactive: 1 nM 0.02% | 8.33 nM -0.75% | 100 nM 0.71% | 833.33 nM 5.12% | 10000 nM -2.66%

O=C(NNc1ccccc1)c1ccncc1 [plurisin-1]
inactive: 1 nM 0.37% | 8.33 nM 1.32% | 100 nM 1.76% | 833.33 nM -2.79% | 10000 nM -6.02%

CN(C/C=C/C#CC(C)(C)C)Cc1cccc2ccccc12 [terbinafine]
inactive: 1 nM 5.77% | 8.33 nM 2.3% | 100 nM 8.59% | 833.33 nM 6.27% | 10000 nM 8.15%

O=C([O-])CN1CCN(CC(=O)[O-])CCN([C@H](CO)[C@H](O)CO)CCN(CC(=O)[O-])CC1.[Gd+3] (racemic) [gadobutrol]
inactive: 1 nM -1.29% | 8.33 nM 1.41% | 100 nM 0.03% | 833.33 nM 0.17% | 10000 nM 2.16%

COC(=O)[C@@H]1CC2=CC(=O)CC[C@]2(C)[C@@]23O[C@@H]2C[C@@]2(C)[C@@H](CC[C@@]24CCC(=O)O4)[C@H]13 [eplerenone]
inactive: 1 nM 0.06% | 8.33 nM 2.8% | 100 nM 0.3% | 833.33 nM 1.53% | 10000 nM 0.25%

CNC(=O)c1cccc(NC(=O)N2CCC(Oc3ccccc3Cl)CC2)c1
inactive: 1 nM 0.48% | 8.33 nM -3.23% | 100 nM -1.17% | 833.33 nM -2.36% | 10000 nM -3.23%

C[C@@H](C(=O)O)c1ccc(-c2ccccc2)c(F)c1 (racemic) [flurbiprofen-(+/-)]
inactive: 1 nM 0.383% | 8.33 nM 0.72% | 100 nM 1.91% | 833.33 nM 1.32% | 10000 nM -0.637%

Cc1csc(NC(=O)CSc2ccc(-c3ccccc3)nn2)n1
inactive: 1 nM 6.45% | 8.33 nM -1.88% | 100 nM -1.71% | 833.33 nM -1.48% | 10000 nM 12.2%

CCCc1nc(C(C)(C)O)c(C(=O)O)n1Cc1ccc(-c2ccccc2-c2nnn[nH]2)cc1 [olmesartan]
inactive: 1 nM 1.89% | 8.33 nM -1.22% | 100 nM 1.17% | 833.33 nM 0.82% | 10000 nM -0.94%

Nc1nnc(Sc2ncc([N+](=O)[O-])s2)s1
inactive: 1 nM 3.57% | 8.33 nM -1.18% | 100 nM -0.27% | 833.33 nM -2.43% | 10000 nM -20.9%

COC(=O)c1cnn(-c2ccc(F)cc2F)c1/C=N/NC(=S)NC(C)(C)C
inactive: 1 nM -1.1% | 8.33 nM 0.05% | 100 nM 2.03% | 833.33 nM 3.03% | 10000 nM 6.39%

COc1cc(N)c(Cl)cc1C(=O)NC1CN2CCC1CC2 (stereo not given) [zacopride]
inactive: 1 nM 0.12% | 8.33 nM -0.23% | 100 nM -1.28% | 833.33 nM -2.33% | 10000 nM -4.26%

c1ccc(Oc2cccnc2)cc1
inactive: 1 nM 2.35% | 8.33 nM 1.64% | 100 nM 1.02% | 833.33 nM 2.24% | 10000 nM 1.23%

COC(=O)C1=CO[C@@H](O)[C@@H]2C(CO)=CC[C@H]12 [genipin]
inactive: 1 nM -1.26% | 8.33 nM 1% | 100 nM 0.94% | 833.33 nM -0.49% | 10000 nM -0.89%

O=C(Nc1cc(C(F)(F)F)cc(C(F)(F)F)c1)c1cc(Cl)ccc1O [IKK-2-inhibitor-V]
inactive: 1 nM -4.92% | 8.33 nM -2.65% | 100 nM 1.55% | 833.33 nM 10.7% | 10000 nM 4.63%

O=C(O)CCC(=O)OC[C@@H](NC(=O)C(Cl)Cl)[C@H](O)c1ccc([N+](=O)[O-])cc1 [chloramphenicol-sodium-succinate]
inactive: 1 nM 3.1% | 8.33 nM -0.01% | 100 nM 2.32% | 833.33 nM 3.18% | 10000 nM 1.6%

O=C1CS[C@@H](c2ccccc2Cl)c2cc(Cl)ccc2N1 (racemic)
inactive: 1 nM 1.66% | 8.33 nM -2.6% | 100 nM -1.47% | 833.33 nM 5.44% | 10000 nM 7.2%

COc1ccc(-c2nc(N3CCOCC3)c3sc(CN(C)c4ncc(C(=O)NO)cn4)cc3n2)cn1
inactive: 1 nM -0.39% | 8.33 nM -5.36% | 100 nM -18.1% | 833.33 nM -20.7% | 10000 nM -21.4%

NS(=O)(=O)c1cc(-c2nnn[nH]2)c(NCc2cccs2)cc1Cl [azosemide]
inactive: 1 nM 2.38% | 8.33 nM -0.55% | 100 nM 3.16% | 833.33 nM 9.99% | 10000 nM -3.43%

Cc1nc(-c2cccnc2)sc1C(=O)Nc1ccccc1-c1cn2c(CN3CCOCC3)csc2n1
inactive: 1 nM -1.3% | 8.33 nM 1.11% | 100 nM 1.74% | 833.33 nM 0.18% | 10000 nM -2.05%

CCC(C/C=C/c1ccccc1)(c1ccccc1)N(C)CC1CC1 (stereo not given) [igmesine]
inactive: 1 nM -0.08% | 8.33 nM 0.01% | 100 nM -2.22% | 833.33 nM -1.63% | 10000 nM 6.93%

O=C(/C=C/c1ccc2c(c1)OCO2)N1CCCCC1 [ilepcimide]
inactive: 1 nM 0.84% | 8.33 nM 0.26% | 100 nM 1.04% | 833.33 nM -1.12% | 10000 nM 0.82%

O=NO [sodium-nitrite]
inactive: 1 nM 1.28% | 8.33 nM -0.03% | 100 nM 3.46% | 833.33 nM 3.43% | 10000 nM 0.91%

Cc1ccc(-c2nc3ccc(C)cn3c2CC(=O)N(C)C)cc1
inactive: 1 nM 0.77% | 8.33 nM 1.21% | 100 nM 0.45% | 833.33 nM 1.14% | 10000 nM -2.98%

O=C(CCc1ccncc1)NNC(=O)N1Cc2ccccc2Oc2ccc(Cl)cc21
inactive: 1 nM 1.3% | 8.33 nM 1.11% | 100 nM 1.69% | 833.33 nM -0.24% | 10000 nM 5.24%
